Reference: PMC4336329 (PLoS ONE, 2015)
In all, about 310,000 compounds went through this assay and about 14,000 (4.5%) showed an effect of 50% or more. The effect is printed as a negative number. For the sample, strong results were picked, then their nearest neighbours and some compounds at random.

Each compound was assayed against human ether-à-go-go-related gene (hERG) potassium channel (human, UniProt Q12809) (assay: primary screen, population patch clamp on CHO cells stably expressing hERG; higher = less effect of the substance).
Sequence of human ether-à-go-go-related gene (hERG) potassium channel (Q12809 whole entry, looked up): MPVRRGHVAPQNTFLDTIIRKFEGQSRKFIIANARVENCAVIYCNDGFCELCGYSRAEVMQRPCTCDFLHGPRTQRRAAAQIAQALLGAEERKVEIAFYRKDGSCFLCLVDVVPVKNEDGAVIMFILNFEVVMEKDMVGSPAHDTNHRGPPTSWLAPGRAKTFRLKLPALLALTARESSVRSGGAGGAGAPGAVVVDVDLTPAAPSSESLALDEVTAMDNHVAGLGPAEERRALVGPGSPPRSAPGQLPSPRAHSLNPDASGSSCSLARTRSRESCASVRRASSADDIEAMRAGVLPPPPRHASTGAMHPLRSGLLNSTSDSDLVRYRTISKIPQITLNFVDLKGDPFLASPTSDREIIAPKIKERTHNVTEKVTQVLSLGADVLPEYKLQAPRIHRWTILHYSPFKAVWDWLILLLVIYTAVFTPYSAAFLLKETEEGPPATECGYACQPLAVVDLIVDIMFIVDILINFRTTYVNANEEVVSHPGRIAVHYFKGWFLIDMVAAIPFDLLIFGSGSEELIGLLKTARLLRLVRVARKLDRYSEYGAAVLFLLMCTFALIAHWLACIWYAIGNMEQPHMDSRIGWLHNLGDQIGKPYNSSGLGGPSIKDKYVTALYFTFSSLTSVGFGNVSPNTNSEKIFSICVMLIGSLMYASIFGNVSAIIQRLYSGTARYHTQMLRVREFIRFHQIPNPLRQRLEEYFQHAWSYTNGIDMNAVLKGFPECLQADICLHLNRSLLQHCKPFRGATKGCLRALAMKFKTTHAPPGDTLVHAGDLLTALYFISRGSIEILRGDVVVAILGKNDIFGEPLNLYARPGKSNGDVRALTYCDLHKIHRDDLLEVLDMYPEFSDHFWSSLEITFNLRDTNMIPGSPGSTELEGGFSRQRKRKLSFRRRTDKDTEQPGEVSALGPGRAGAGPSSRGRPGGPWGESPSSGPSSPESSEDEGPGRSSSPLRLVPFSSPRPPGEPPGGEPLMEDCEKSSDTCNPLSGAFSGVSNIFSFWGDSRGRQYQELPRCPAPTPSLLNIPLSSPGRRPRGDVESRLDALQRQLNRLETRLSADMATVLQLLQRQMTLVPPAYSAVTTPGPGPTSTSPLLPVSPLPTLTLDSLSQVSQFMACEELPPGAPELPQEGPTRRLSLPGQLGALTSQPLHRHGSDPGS
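Further: peak tail current of the secondary pulse compared with the same well before compound.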

Structure (SMILES) | hERG current change (%, negative = inhibition) at 10uM [%]
COc1ccc(-c2[nH]ncc2CN2CCC(c3ccncc3)CC2)cc1F | -62.7
CC1CCCC(C)N1C(=O)C1CC(c2ccc(F)cc2)=NO1 (centres unmarked) | -7.79
C=CCN(c1ccc(C(=O)NCCCn2ccnc2)cc1)S(C)(=O)=O | 12.3
O=C1CC(c2cccnc2)=NN1c1ccc(Cl)cc1Cl | 12.1
COc1ccc(CCN(Cc2cc3ccc(C)cc3[nH]c2=O)C(C)=O)cc1OC | -65.1
Cc1cccc(CCNCc2cc3cccc(C)c3[nH]c2=O)c1 | -64.1
O=C(O)C(F)(F)F.c1cn2c(NC3CCCCC3)c(-c3ccc(SC4CCCCC4)cc3)nc2cn1 | 9.49
O=C(NCCS(=O)(=O)N1CCN(c2cccc(Cl)c2)CC1)c1ccco1 | -73.8
CCOc1ccc(Nc2ccc3nonc3c2[N+](=O)[O-])cc1 | 10.6
COc1ccc(N2CCN(CC(=O)c3c[nH]c4ccccc34)CC2)cc1 | 8.09
O=S(=O)(NC(=NC1CCCCC1)c1ccccc1)c1ccccc1 | -14.7
COc1ccccc1/C=N/Nc1cc(C)nc2ccc(C)cc12 | 7.89
CC1(C)O[C@@H]2[C@H](O1)[C@@H](COS(=O)(=O)[O-])O[C@H]2n1cnc2c(N)ncnc21.[K+] | 15.7
COC(=O)c1ccc(-n2cncn2)c([N+](=O)[O-])c1 | 12
Cc1ccc(C(C)C)c(OCc2nnc(SCC(=O)Nc3ncc(C)s3)n2C)c1 | -4.11
Cc1ccc(C(=O)C2CCN(CC(=O)NCc3ccc(F)cc3)CC2)cc1 | -53.3
O=C(NCCc1ccccc1)C1CCN(C(=O)Nc2ccccc2)CC1 | 8.37
COc1ccc(-c2csc(-c3ccccc3)n2)c(OC)c1 | 29.1
Cc1ccc2c(CN3CCOCC3)cc(=O)oc2c1C | 0.23
CCc1nc(Nc2ccccc2F)c2oc3ccccc3c2n1.Cl | 6.04
COc1cccc(NC(=O)CN2CCN(c3ccccc3F)CC2)c1 | -9.18
CCN1CCN(S(=O)(=O)c2ccc(Cl)c(C(=O)Nc3ccc(C(=O)N(CC)CC)cc3)c2)CC1 | 0.597
Cc1ccc(F)cc1NC(=O)CSCc1c(C)noc1C | -3.15

Structure (SMILES) | hERG current change (%, negative = inhibition) at 10uM [%]
CC(CN1C(C)CCCC1C)OC(=O)c1ccc(Cl)cc1 (centres unmarked) | -44.8
OCCC1CN(Cc2ccccc2OC2CCCC2)CCN1Cc1ccsc1 (centres unmarked) | -68.7
CN1C2CCC1CC(NC(=O)c1ccc([N+](=O)[O-])cc1)C2 (centres unmarked) | 3.81
Clc1ccc(-c2csc(Nc3cccnc3)n2)cc1 | 13.5
Cn1c(SCC(=O)Nc2nc3c(s2)CCCC3)nnc1-c1ccccc1 | -16.4
COC(=O)CC1SC(=O)NC1=Nc1ccc(OC)cc1 (centres unmarked) | 1.66
Cc1ccc(N2C(=O)C(Cc3ccc(O)cc3)NC2=S)cc1C (centres unmarked) | -7.04
FC(F)(F)c1ccccc1N1CC1c1ccncc1 (centres unmarked) | 13.3
CCOC(=O)c1sc2nc(C)nc(NCc3ccccc3)c2c1C | 9.35
COc1ccc(NC(=S)NCc2ccco2)cc1 | 9.23
COc1ccc(-c2nc(CN3CCN(c4ncccn4)CC3)c(C)o2)cc1C | -21.1
Cc1cc(=O)oc2cc(NC(=O)c3ccccc3C(=O)O)ccc12 | 15.7
CC(C)n1ncc2c(C(=O)N3CCN(Cc4ccc(Br)s4)CC3)cc(C3CC3)nc21 | -4.36
Cn1c(=O)c2c(nc(CN3CCN(C(=O)c4ccco4)CC3)n2Cc2ccc(Cl)cc2)n(C)c1=O | -64.8
CCCSc1nsc(NC(=O)CC)n1 | -30.5
Cn1c(=O)n(C)c2cc(NC(=O)COc3ccc(F)cc3)ccc21 | -41.8
COc1ccc(CN2C=C3C(=O)C(C)(OC(=O)CCc4ccccc4)C(=O)C=C3C=C2c2ccc(C#N)cc2)cc1 (centres unmarked) | -31.7
O=C(COc1ccccc1)N1CCN(C2CC3CCC2C3)CC1 (centres unmarked) | 7.39
Cc1ccc(NC(=O)C[n+]2cc(-c3ccc(C)cc3)n3c2CCC3)cc1.[Cl-] | -70
CCc1noc(C)c1C(=O)Nc1nnc(C(CC)CC)s1 | -16.9
CC(=Nc1ccccc1)c1sc2ccccc2c1O | -10.8
COc1ccc(-c2cn[nH]c2-c2ccc(OCC(=O)NN)cc2O)cc1OC | 18.3
Cc1cc(C)cc(C(=O)N2CCN(Cc3ccc4c(c3)OCO4)CC2)c1 | -20.1

Structure (SMILES) | hERG current change (%, negative = inhibition) at 10uM [%]
CCOc1ccc(CNC(=O)CCC(=O)N2Cc3cccc(OC)c3Oc3ncccc32)cc1 | -44.3
CC(C)(C)c1ccccc1NC(=O)COC(=O)CN1C(=O)NC2(CCCC2)C1=O | 15.8
O=C(CN1CCC(C(=O)c2ccc(F)cc2)CC1)Nc1ccccc1Cl | -20.5
Cc1nnc2ccc(-c3ccc(NS(=O)(=O)c4ccc(F)cc4F)cc3)nn12 | -25.2
CC1(CC(=O)N/N=C/c2ccc(OCc3ccc(Cl)cc3Cl)cc2)OCCCO1 | 5.38
CN(C)CCCN(C(=O)c1cc2ccccc2oc1=O)c1nc2ccc(F)cc2s1.Cl | -68.1
CSCCC(NC(=O)c1ccccc1Cl)C(=O)N1CCCCCCC1 (centres unmarked) | -6.4
N#Cc1ccccc1NC(=O)CSc1ccc([N+](=O)[O-])cn1 | 13.1
Cc1ccc(C(=O)C(C)OC(=O)CN2C(=O)NC3(CCCC3)C2=O)cc1C (centres unmarked) | 9.76
Cc1ccc(C(=O)C(C)OC(=O)Cn2cnc3c2c(=O)n(C)c(=O)n3C)cc1 (centres unmarked) | -0.153
CCOc1cccc(-c2c(C(=O)N/N=C/c3ccncc3)nnn2-c2nonc2N)c1 | -9.65
COc1ccc(N2CCN(CC(O)COc3ccc4c(c3)CCC4)CC2)cc1.Cl (centres unmarked) | -48.3
O=C(Nc1cccc(Cl)c1)OCCOc1ccccc1 | 23
COc1ccc(-c2nc(CN3CCN(Cc4cccc(F)c4)CC3)c(C)o2)cc1 | -46.6
CCN(Cc1nc2ccccc2c(=O)[nH]1)Cc1nc2cc(OC)c(OC)cc2c(=O)[nH]1 | 14.9
COc1ccc(-n2c(C)cc(C(=O)Cn3nc(C(=O)O)c4ccccc4c3=O)c2C)cc1 | -1.43
O=c1[nH]n(-c2ccc([N+](=O)[O-])cc2)c(=O)c2ccccc12 | 5.47
O=C1C2C3C=CC(C2C(=O)N1C1CCCCC1)C1C(=O)N(C2CCCCC2)C(=O)C31 (centres unmarked) | 14.7
COc1ccc(CCn2c(=N)c(C(=O)NCC3CCCO3)cc3c(=O)n4ccccc4nc32)cc1OC (centres unmarked) | -75.9
CC(C)CCNC(=O)C(c1ccncc1)N(CC1CCCO1)C(=O)Cn1nnc(-c2ccc(F)cc2)n1 (centres unmarked) | -64.8
Br.CCCn1c(=N)n(CC(=O)O)c2ccccc21 | -5.8
COc1ccc(C2c3c(ccc4ccccc34)Oc3ncn4nc(-c5ccco5)nc4c32)cc1OC (centres unmarked) | -13.4
Cc1nc2ccccc2c(-c2ccccc2)c1C(=O)c1ccccc1 | 0.392

Structure (SMILES) | hERG current change (%, negative = inhibition) at 10uM [%]
Cc1ccc(CN2CCN(Cc3ccccc3)C(CCO)C2)s1 (centres unmarked) | -62.8
Cl.O=C(CN1CCN(Cc2ccccc2)CC1)Nc1ccc2c(c1)CCC2 | -47.6
C=CCn1cc(C(=O)NCCCOC)c(=O)c2cc(S(=O)(=O)N(CC)CC)ccc21 | -30.5
O=C(c1cc2ccccc2o1)N1CCN(S(=O)(=O)/C=C/c2ccccc2)CC1 | -30.8
O=S(=O)(c1ccc(Oc2ncnc3scc(-c4ccccc4)c23)cc1)N1CCOCC1 | -0.503
CCN1CCN(S(=O)(=O)c2ccc(Cl)c(C(=O)N(C)Cc3ccc(F)cc3)c2)CC1 | -25.1
CC1=C(C(N)=O)C(c2ccccc2F)n2nc(CCCO)nc2N1 (centres unmarked) | 20.3
COc1ccc(NS(=O)(=O)c2ccc(-c3cnc(C4CC4)o3)cc2)cc1OC | 14.6
CC(C)N1CCN(Cc2cnc(-c3ccccc3)s2)CC1CCO (centres unmarked) | -9.9
COc1ccc(N2CCN(C(c3ccc4ncccc4c3)c3nnnn3C(C)(C)C)CC2)cc1 (centres unmarked) | -52.1
Cc1ccc2nc3c(c(C(=O)OC4CCOC4=O)c2c1)CCCC3 (centres unmarked) | -0.191
CN(Cc1ccco1)S(=O)(=O)c1nnc(NC(=O)c2ccccc2Cl)s1 | 15
NC(=O)c1cccnc1Oc1ccccc1 | -30.8
Cc1ccc(N2CCN(CC(O)COc3cccc(C)c3)CC2)cc1 (centres unmarked) | -55.1
O=C1OC(Nc2cc(Br)cc3cccnc23)c2ccccc21 (centres unmarked) | -9.92
COc1ccc(C)cc1NS(=O)(=O)c1cccc2nonc12 | -10.7
CCC(=O)Nc1c(S(=O)(=O)c2ccc(C)cc2)c2nc3ccccc3nc2n1C(C)c1ccccc1 (centres unmarked) | -14.9
CCCCNC(=O)C1CCCN1C(=O)Nc1cccc(OC)c1 (centres unmarked) | 14
O=C(CC1Nc2ccccc2NC1=O)c1ccccc1 (centres unmarked) | -2.01
Cc1ccccc1OCC(O)CN1CCN(CCN2C(=O)c3cccc4cccc(c34)C2=O)CC1 (centres unmarked) | -74.2
